According to PubChem BioAssay AID1347076 (National Center for Advancing Translational Sciences (NCATS), 2019):
The campaign covered roughly 400,000 compounds. About 13,000 (3.2%) were called active. About 18% were inconclusive and are not listed. This is one part of a sample in which actives are shown more often than they occur. A number with no mark means an inactive call. Calls come from the whole dose curve; as a rule, active = well fitted cell-killing curve with a large enough effect; inconclusive = small, poorly fitted or top-dose-only effect, or effect the other way; inactive = flat fitted curve, though single readings scatter.

test: qHTS assay for MDR1-selective chemotherapeutics: Primary screen using the drug-selected MDR subline cells KB-V1; details: KB-V1 MDR cells viability, CellTiter-Glo, 72 h; series mostly up to 46.1 µM; activity change, negative = cytotoxicity: at the top concentration; note: nearly all actives have a fitted effect of over 60% in size
In short: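 Compound-treated KB-V1 multidrug-resistant cells, 72 h, 37 degrees C; viability by CellTiter-Glo. Fitted qHTS curves give the values.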
% is set by controls: 0 for no effect and ±100 for the full control effect; potency is the fitted concentration of half-maximal effect.

SMILES | Potency | activity change, negative = cytotoxicity [%]
Cc1cccc(C=CC(=O)c2ccc(Cl)cc2)c1 | – | -4.15
CCN(CC)S(=O)(=O)c1cc(C(=O)Nc2ccccn2)ccc1C | 23.1 µM (active) | –
CS(=O)(=O)c1cccc(-c2ccc3nncn3c2)c1 | – | -2.98
CC1Cc2[nH][nH]c(=O)c2C(C2CCCC2)O1 (centres undefined) | – | 24.7
CC(=O)c1ccccc1NC(=O)C1CC(=O)N(c2ccc3c(c2)OCCO3)C1 (centres undefined) | 16.4 µM (active) | –
OC(c1ccccc1)c1nc(/C=C/c2ccc(C(F)(F)F)cc2)cs1 (centres undefined) | – | 20.1
COCCCn1c(=O)/c(=C/c2ccccc2OC(C)C)s/c1=C(\C#N)C(=O)Nc1ccc(C(=O)O)cc1 | – | -5.04
O=C(Nc1cccn(Cc2ccccc2Cl)c1=O)NC1CCCCC1 | – | -3.85
O=S(=O)(Cc1ccc(Cl)cc1Cl)c1ccc(Cl)cc1 | 1.46 µM (active) | –
CCc1cccc(NC(=O)Cn2nc(CC)n3c(cc4cc(C)ccc43)c2=O)c1 | – | -19.3
CN1OC[C@@H]2CN[C@H](c3ccc(-c4ccccc4)cc3)C[C@@H]21 | – | -3.02
Cc1ccc(S(=O)(=O)N/N=C\c2cc3c(cc2[N+](=O)[O-])OCO3)cc1 | – | -14.7
Cc1ccc(NC(=O)c2cc3cc(C)ccc3n2C)cc1 | – | 0
O=C(Nc1ccccc1)c1ccccc1Br | – | 4.37
COc1cccc(C(NC(C)=O)c2nc(-c3cnc4ccccc4c3)cs2)c1 (centres undefined) | – | -6.5
CCn1c(SCC(=O)NCc2ccco2)nnc1-c1ccc(N)cc1 | – | 0
COc1ccc(CN2C(=O)C(CC(=O)NCCN3CCOCC3)CC(C(=O)N(C(C)C)C(C)C)=C2C)cc1 (centres undefined) | – | -19.7
COc1ccccc1CNC(=O)C1CCN(c2nc3ccccc3o2)CC1 | – | -16.6
CC(C)(C)OC(=O)N(Cc1ccco1)S(=O)(=O)c1ccccc1Br | – | -12.2
COc1ccc(CSc2nnnn2-c2ccc(C(=O)O)cc2)cc1 | – | 0
Cc1cc(O)cc(O)c1C(=O)Cc1cnn(-c2ccccc2)c1 | 16.4 µM (active) | –
Cc1nccn1-c1ccc(NC(=O)[C@H]2O[C@@H](n3ccc(=O)[nH]c3=O)[C@H](O)[C@@H]2O)cc1 | – | 24.1
O=c1[nH]nc(CSCc2ccccc2Cl)[nH]1 | – | 3.22
CCOC(=O)C1C(=O)C=C(c2ccc(OC)cc2)CC1c1ccco1 (centres undefined) | 11.6 µM (active) | –
Cc1ccc(NC(=O)Nc2cccnc2)cc1 | – | -4.27

SMILES | Potency | activity change, negative = cytotoxicity [%]
CCc1nc2c(OCCOc3ccccc3)cccn2c1N(C)C(=O)c1cccs1 | – | 1.04
O=C(NOCc1ccccc1)c1cccc([N+](=O)[O-])c1 | – | -0.0129
CSc1ccc(S(=O)(=O)NCc2ccc(Cl)cc2)cc1 | 23.1 µM (active) | –
CCn1c(CSc2ncccn2)nnc1SCC(=O)N1c2ccccc2CC1C (centres undefined) | 11.6 µM (active) | –
CC(=O)c1c(C)[nH]c(C(=O)COC(=O)c2cccc(S(=O)(=O)N(C)c3ccccc3)c2)c1C | 11.6 µM (active) | –
C=CCOc1cccc(C2NC(=O)c3ccccc3O2)c1 (centres undefined) | – | -7.2
CN1C(=O)C(CC(N)=O)N(NC(=O)c2ccc(Cl)cc2)C1=S (centres undefined) | – | 1.63
O=C(CN1C(=O)NC2(CCc3ccccc32)C1=O)NC1CCCCC1 (centres undefined) | – | 0.553
COc1cccc(NC(=O)Nc2ccc(F)cc2)c1 | – | -8.98
COc1ccccc1-c1n[nH]nc1C1=CC(=O)CC(C)(C)C1 | – | 9.54
CC(C)CC(=O)N=C1SC2CS(=O)(=O)CC2N1CCc1ccccc1 (centres undefined) | 13 µM (active) | –
CCOCCc1nn2c(=O)cc(COC(=O)CNC(=O)c3ccc(C(C)(C)C)cc3)nc2s1 | – | 22
CNc1cncc(-c2ccc(NS(C)(=O)=O)cc2)n1 | 5.17 µM (active) | –
Cc1nn(-c2ccccn2)c2c1C(c1ccncc1)C1=C(CC(C)(C)CC1=O)N2 (centres undefined) | – | -6.62
Oc1c(C(c2ccc(F)cc2)N2CCN(Cc3ccccc3)CC2)sc2nc(-c3ccco3)nn12 (centres undefined) | – | -1.49
CS(=O)c1ccc(/C=C2\C=Cc3ccccc32)cc1 (centres undefined) | – | 0
COc1cc2nc(C#Cc3nc4cc(OC)c(OC)cc4[nH]3)[nH]c2cc1OC | – | 4.7
Cc1ccc(NC(=O)CSc2cccc3cccnc23)c(C)c1 | – | -30.1
CCCCOc1ccc(CNC(=O)c2ccc3c(c2)N(C)C(=O)C2CCCCN32)cc1 (centres undefined) | – | 11.8
CCOc1ccc(CCN2C(=O)C(=O)N([C@@H](Cc3ccc(O)cc3)CN3CCC[C@H]3CN3C(=O)C(=O)NC[C@@H]3CC(C)C)C[C@@H]2Cc2ccccc2)cc1 | – | -3.43
CC(=O)NC(c1ccccc1)c1nc(-c2ccccc2C)cs1 (centres undefined) | – | 5.09
COc1cc(-c2nnc(NC(=O)CS(=O)(=O)c3ccc(Cl)cc3)o2)cc(OC)c1OC | – | -2.72
CCc1nnc(NC(=O)C2CC(=O)N(c3ccc4c(c3)OCCO4)C2)s1 (centres undefined) | – | 0
Cc1ccccc1CS(=O)(=O)CC1(O)CCN(C(=O)c2cccc(C(F)(F)F)c2)CC1 | 14.6 µM (active) | –
OCCn1c(-c2ccccc2)csc1=Nc1ccccc1 | 14.6 µM (active) | –

SMILES | Potency | activity change, negative = cytotoxicity [%]
COC(C(=O)Nc1ccc(S(=O)(=O)Nc2ccc(C)c(C)c2)cc1)c1ccccc1 (centres undefined) | 20.6 µM (active) | –
Cc1ccc(-c2nc3c(C)cc(Br)cn3c2Cc2ccccc2)cc1 | – | -18.7
COc1cccc(C(=O)NC(=O)Nc2ccc(-c3cc(C(F)(F)F)nn3-c3ccccc3)cc2)c1 | – | 9.8
CCOc1ccc(N(CC)S(=O)(=O)N2CCCC(C(=O)Nc3ccc(C(C)=O)cc3)C2)cc1 (centres undefined) | – | -22.2
O=C(Nc1ccc2c(c1)CCC2)c1cccc(S(=O)(=O)N2CCN(c3ccc(F)cc3)CC2)c1 | – | 3.08
O=C(NCc1nnnn1-c1ccc(Cl)cc1)c1ccc2c(c1)OCO2 | – | -9.69
Cc1cccc(OCC(=O)NCC(=O)N/N=C/c2ccc(N(C)C)cc2)c1 | – | 0.638
CCOc1ccc2[nH]c(=O)c(CN(Cc3nnnn3Cc3ccccc3)CC3CCCO3)cc2c1 (centres undefined) | – | -14.2
CCOC(=O)C1=CC[C@@H](c2ccccc2)N(S(=O)(=O)c2ccc(C)cc2)[C@H]1c1ccc(CC)cc1 | – | -16.3
Cc1cccc(CNC(=O)c2cnc3sc(N4CCCCC4)nn3c2=O)c1 | – | 0
Cc1nc2ccc(S(=O)(=O)N(CC(=O)Nc3ccc(F)cc3)Cc3ccccc3)cc2s1 | – | 6.91
COc1ccc(OC)c(C(=O)c2coc3ccc(O)c(CN4CCOCC4)c23)c1 | 7.31 µM (active) | –
Cc1cc(C)cc(NC(=O)CSc2ccccc2)c1 | – | 0
Cn1c(=O)nc2n(-c3ccc(Br)cc3)c3cccc(Cl)c3cc-2c1=O | – | -4.35
COCc1cccc(-c2csc(C(O)c3ccc(F)cc3)n2)c1 (centres undefined) | – | 2.22
CC(C)(C)OC(=O)NNc1c2ccccc2nc2ccccc12 | 9.2 µM (active) | –
COC(=O)c1cc(Oc2ccc(S(=O)(=O)N3CCOCC3)cc2[N+](=O)[O-])cc(C(=O)OC)c1 | – | 1.19
CCCCN1C[C@H](c2ccc(Br)cc2)[C@@H](CC(=O)Nc2ccc(Br)cc2)C1=O | – | -4.39
CC(=O)Nc1ccc(NC(=O)CSc2nnnn2-c2ccccc2F)cc1 | – | -14.2
Nc1nc2c(Br)ccc(Br)c2cc1C(=O)NCCc1ccccc1 | – | -7.75
CC(C)CCNC(=O)C(C)N(C(=O)Cn1nnc(-c2ccc(F)cc2)n1)C1CCCC1 (centres undefined) | – | 0.71
CCCNC(=O)C1(C)CCN(C(=O)c2ccccc2OC(F)(F)F)C1 (centres undefined) | – | 16.4
CSCCC(NC(=O)COc1ccccc1)C(=O)Nc1ccc(C)cc1 (centres undefined) | – | -12.8
O=C(CN1C(=O)c2cccc3cccc1c23)Nc1ccccc1 | – | -9.9
Cc1ccc([C@H]2C[C@H](O)[C@@H](n3cc(COC(=O)c4ccccc4)nn3)CN2C(=O)C2CCCCC2)cc1 | – | 0

SMILES | Potency | activity change, negative = cytotoxicity [%]
CC(C)Cc1nc(Nc2ccc(S(=O)(=O)N3CCCC3)cc2)c2nnn(Cc3ccccc3)c2n1 | 20.6 µM (active) | –
O=C(Nc1cccc2ccccc12)N1CCN(Cc2ccc3c(c2)OCO3)CC1 | 16.4 µM (active) | –
Cc1cc2c3ccccc3[nH]c(=O)n2n1 | – | 15.2
Cc1ccc(S(=O)(=O)N(c2cccc(C)c2)C2CCS(=O)(=O)C2)cc1 (centres undefined) | 16.4 µM (active) | –
COc1ccc(C2NC(=O)c3ccccc3N2)cc1 (centres undefined) | – | 0
CCOC(=O)N1CCN(S(=O)(=O)c2ccc(OC)cc2)CC1 | – | -6.07
Cc1c(NC(=S)NCc2ccc(F)cc2)cccc1[N+](=O)[O-] | – | -18.7
Cc1nn2c(=O)cc(COC(=O)CNC(=O)c3ccc(F)cc3)nc2s1 | – | 28.8
CCCCC12CN3CC(C)(CN(C1)C3c1ccc(O)c(OC)c1)C2=O (centres undefined) | – | -1.76
CC1(C(=O)NS(=O)(=O)c2ccc3ccccc3c2)CCN1C(=O)C1(c2ccc(Cl)cc2)CCC1 (centres undefined) | – | 9.41
O=S(=O)(c1ccc(SCc2ccc(Br)cc2)nc1)N1CCOCC1 | 13 µM (active) | –
Cc1cc2nc(-c3ccc(NC(=O)c4cc5ccccc5o4)cc3)oc2cc1C | – | 19
C[C@H]1CN([C@@H](C)CO)C(=O)CCCn2cc(nn2)CO[C@@H]1CN(C)S(=O)(=O)c1ccc(-c2ccccc2)cc1 | – | 13.4
CN(C(=O)COc1ncnc2c1cnn2-c1ccccc1)C1CCCCC1 | 9.2 µM (active) | –
CCc1nc2c(OCCOc3ccc(F)cc3)cccn2c1N(C)C(=O)c1ccccc1F | – | -15.3
CCOC(=O)C1CCCN(C(=O)c2cccc(S(=O)(=O)N3CCOCC3)c2)C1 (centres undefined) | – | -5.97
CCN(CC)C(=O)C(C)N1c2cccc3cccc(c23)S1(=O)=O (centres undefined) | – | -11.9
COc1ccc2c(CNCCc3ccccc3C)c(C(=O)O)n(Cc3ccccc3C)c2c1 | – | 3.86
CCCn1c(N)c(C(=O)CSc2nnc(Cc3cccs3)n2C2CC2)c(=O)[nH]c1=O | – | 3.91
CCN1CCCC1CNC(=O)c1ccc2c(c1)NC(=O)/C(=C\c1ccccc1F)S2 (centres undefined) | – | -4.63
O=C(COc1ccc(Br)cc1F)NC1CCN(Cc2ccccc2)CC1 | – | -5.46
CN(c1ccccc1)S(=O)(=O)c1ccc(C(=O)N2CCN(c3ccccc3Cl)CC2)cc1 | – | -14.5
CN(C)C1CN(Cc2cn(Cc3ccccc3)nn2)S(=O)(=O)C1 (centres undefined) | – | 12
COc1ccccc1-c1nnc2n1N=C(c1ccc(OC(F)F)c(OCC3CC3)c1)CS2 | – | -13
